According to the supplement of paper PMC10646978:
± gives the standard deviation.

Key:
Conditions in all cases: modulator concentration 10 µM
[1] = system: RAW-Dual (murine macrophage reporter line); assay: NF-kB reporter (SEAP) activity fold change vs agonist alone; higher = enhanced NF-kB activity
Method in brief: (§1)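 RAW-Dual murine macrophage reporter cells were seeded at 50 000 per well in 384-well plates and pre-incubated 1 hour at 37 °C with compound pin-transferred to 10 μM final. After 1 hour, a PRR agonist was added and cells incubated overnight. Supernatant NF-κB (SEAP, QUANTI-Blue, 620 nm absorbance) and IRF (Lucia luciferase, QUANTI-Luc, luminescence) signals were divided by the mean agonist-only control on the same plate to give fold change. Two replicate plates were averaged, with errors by propagation.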

[2] = system: RAW-Dual (murine macrophage reporter line); assay: IRF reporter (Lucia luciferase) activity fold change vs agonist alone; higher = enhanced IRF activity
Method in brief: as §1

[3] = system: RAW-Dual (murine macrophage reporter line); assay: viability score (confluency relative to resting cells, overnight) (fraction); higher = more viable, active = viable (0.7 or more)
Method in brief: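 RAW-Dual macrophages in 384-well plates were incubated overnight with compound, final concentration 10 μM. Confluency images from IncuCyte were processed in IncuCyte software into two masks covering all imaged wells. The viability score is each well's confluency relative to resting cells, and a compound met the cutoff when both masks exceeded 70% of resting cells.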

[4] = agonist: CpG ODN 1826 0.5 ug/mL

Compound	NF-kB reporter [1, 4]	NF-kB reporter ([1]; agonist: LPS 0.1 ug/mL)	NF-kB reporter ([1]; agonist: MPLA […])	IRF reporter ([2]; agonist: 3'3'-cGAMP 10 ug/mL)	IRF reporter ([2]; agonist: LPS 0.1 ug/mL)	IRF reporter ([2]; agonist: MPLA […])	viability score [3]
c1ccc(CNc2nc(N3CCOCC3)nc(N3CCOCC3)n2)cc1	0.882 ± 0.24	0.947 ± 0.079	0.987 ± 0.081	0.758 ± 0.027	1.09 ± 0.12	1.24 ± 0.21	0.991 (active)
CN(c1ccccc1)c1nnc(C(C)(C)C)c(=O)[nH]1	1.05 ± 0.079	0.951 ± 0.076	1.01 ± 0.048	1.03 ± 0.039	0.908 ± 0.11	0.863 ± 0.24	0.994 (active)
C=C1CCC(OC(C)=O)C(C)=CCC2C1CC2(C)C (stereo unspecified)	0.932 ± 0.086	0.776 ± 0.1	0.752 ± 0.071	0.671 ± 0.038	0.928 ± 0.17	0.779 ± 0.24	1.03 (active)
C[C@H](Oc1ccc(S(C)(=O)=O)cc1C(=O)N1CCN(c2ncc(C(F)(F)F)cc2F)CC1)C(F)(F)F	0.902 ± 0.073	0.807 ± 0.11	0.936 ± 0.056	0.821 ± 0.074	1.03 ± 0.038	0.706 ± 0.15	1 (active)
COCCOC(=O)C1=C(C)NC(=S)NC1c1ccccc1OC (stereo unspecified)	1.03 ± 0.098	0.995 ± 0.056	0.956 ± 0.11	0.964 ± 0.039	1.38 ± 0.095	1.19 ± 0.22	1.01 (active)
Nc1ncn([C@H]2C[C@H](O)[C@@H](CO)O2)c(=O)n1	1.3 ± 0.11	0.995 ± 0.054	1.15 ± 0.061	1.84 ± 0.32	1.09 ± 0.048	1.39 ± 0.27	0.963 (active)
C1CCC(N2NC2C2NN2C2CCCCC2)CC1 (stereo unspecified)	1.01 ± 0.22	1.03 ± 0.11	0.964 ± 0.091	0.938 ± 0.024	1.23 ± 0.19	1.05 ± 0.11	1.01 (active)
CC(CN1c2ccccc2Sc2ccccc21)N(C)C.Cl (stereo unspecified)	0.789 ± 0.11	1.17 ± 0.29	0.96 ± 0.055	0.336 ± 0.024	1.16 ± 0.42	1.15 ± 0.091	0.389 (inactive)
COC12C(COC(N)=O)C3=C(C(=O)C(C)=C(N)C3=O)N1CC1NC12 (stereo unspecified)	1.35 ± 0.12	0.967 ± 0.083	1.18 ± 0.13	1.09 ± 0.075	1.32 ± 0.18	1.41 ± 0.28	0.969 (active)
C=C1C(=O)OC2C1CCC(C)=CCCC1(C)OC21 (stereo unspecified)	0.0586 ± 0.0046	0.0442 ± 0.0037	0.0844 ± 0.008	0.0346 ± 0.011	0.025 ± 0.0055	0.0274 ± 0.0061	0.253 (inactive)
Oc1nc[nH]n1	1.05 ± 0.087	0.927 ± 0.067	1.02 ± 0.022	1 ± 0.06	0.923 ± 0.04	0.838 ± 0.074	1 (active)
Cc1cc(C)nc(NC#N)n1	0.919 ± 0.072	0.966 ± 0.11	0.971 ± 0.061	0.776 ± 0.1	1.02 ± 0.13	1.18 ± 0.2	0.998 (active)
CCOc1ccc(-c2nc3c(c(C)nn3-c3ccccc3)c3cc(OC)c(OC)cc23)cc1	0.812 ± 0.063	0.934 ± 0.089	1.05 ± 0.095	0.948 ± 0.043	1.29 ± 0.075	1.48 ± 0.14	1 (active)
